Test results reported in PubChem BioAssay AID488908 (National Center for Advancing Translational Sciences (NCATS), 2010).
Records with an inconclusive call do not appear. Entries that show only a call come without a potency. Calls of active or inactive are those of the source. The call rests on the fitted dose curve; in most records, active means well fitted inhibition curve with a large enough effect; inconclusive means small, poorly fitted or top-dose-only effect; inactive means flat fitted curve, though single readings scatter.

Test: Secondary Assay for lipid storage modulators: Cytotoxcity for probe SAR
Conditions: Drosophila S3 cells viability, CellTiter-Glo luminescence, 24 h, with oleic acid added (1 µL, 400 µM); series mostly up to 46.1 µM
Summary of the method: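 CellTiter-Glo luminescence read after 24 h at 24 degrees C; embryonic Drosophila S3 cells (5,000/well) were co-treated with oleic acid (400 uM stock) and a range of compound concentrations.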

SMILES: O=C(NC1CCCc2c1cnn2-c1ccc(F)cc1F)c1ccc2cc[nH]c2c1 (configuration not stated)
- Potency: 22.3 µM (active)

SMILES: CCCn1c(-c2ccc(OC)cc2)cnc1SCC(=O)Nc1nc(C)c(C)s1
- Potency: inactive

SMILES: O=C(NC1CCCc2c1cnn2-c1ccc(F)cc1F)c1ccc(F)cc1 (configuration not stated)
- Potency: 14.1 µM (active)

SMILES: O=C(NC1CCCc2c1cnn2-c1ccccc1F)c1ccc2ncccc2c1 (configuration not stated)
- Potency: 2.23 µM (active)

SMILES: O=C(NC1CCCc2c1cnn2-c1ccc(F)cc1F)C1CCCCN1 (configuration not stated)
- Potency: inactive

SMILES: O=C(NC1CCCCC1)NC1(C(=O)N2CCCC2)CCCCC1
- Potency: inactive

SMILES: CC(C)(C)OC(=O)NC1CCCc2c1cnn2-c1ccc(F)cc1F (configuration not stated)
- Potency: 9.96 µM (active)

SMILES: CCOc1ccc(CCNC(=O)C2(c3ccccc3)CC2)cc1OCC
- Potency: inactive

SMILES: O=C(NC1CCCc2c1cnn2-c1ccc(F)cc1F)c1ccc(C2(C(F)(F)F)N=N2)cc1 (configuration not stated)
- Potency: 3.97 µM (active)

SMILES: CCOc1ccc(CCNC(=O)C2COc3ccccc3O2)cc1OCC (configuration not stated)
- Potency: inactive

SMILES: CCOC(=O)C1CCN(C(=O)C2(NC(=O)Nc3ccc(F)cc3F)CCCCC2)CC1
- Potency: inactive

SMILES: CCOc1ccc(CCNC(=O)Cc2ccccc2)cc1OCC
- Potency: inactive

SMILES: Cc1cccc(Nc2nnc(SCC(=O)Nc3nc(-c4ccc(F)cc4)cs3)s2)c1
- Potency: inactive

SMILES: CCOc1ccc(CCNC(=O)c2cccs2)cc1OCC
- Potency: inactive

SMILES: CC1=C(C(=O)NC2CCCc3c2cnn3-c2ccc(F)cc2F)OCCO1 (configuration not stated)
- Potency: 0.996 µM (active)

SMILES: O=C(NC1CCCc2c1cnn2-c1ccc(F)cc1F)c1ccccc1 (configuration not stated)
- Potency: 5.6 µM (active)

SMILES: O=C(NCCc1ccc(O)c(O)c1)c1cc2sccc2[nH]1
- Potency: inactive
